APE1 inh = qHTS Assay for Inhibitors of the Human Apurinic/apyrimidinic Endonuclease 1 (APE1); recombinant APE1, TAMRA/BHQ-2 abasic DNA cleavage fluorescence; 0.35% of 350,000 active; Potency, µM (titrated, usually from 65.8 µM), most hits filed as inhibitors; DNA repair nuclease/redox regulator APEX1 (Homo sapiens), P27695; note: nearly all actives have a fitted effect of over 55% in size
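APE1 at 0.75 nM preincubated 15 min at room temperature with compound. Reaction then started with 50 nM double-stranded THF-abasic substrate labelled with TAMRA/BHQ-2, and 525/598 nm fluorescence read kinetically. Activity taken as third-minus-first read difference, normalized to DMSO and NSC13755 controls.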
RECQ1 helicase = qHTS Assay for Inhibitors of RecQ-Like Dna Helicase 1 (RECQ1). Potency, µM (top dose mostly 57.3 µM), actives largely listed as inhibitors. ATP-dependent DNA helicase Q1 (Homo sapiens), P46063. AID 2549, 2010. RECQ1 DNA unwinding, red fluorescence kinetic read. 0.54% of 240,000 active; note: nearly all actives have a fitted effect of over 30% in size
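50 nM RECQ1T1 preincubated 15 min with compound in Tris pH 8.0 buffer with MgCl2, DTT, Tween-20 and 2.5 ug/ml poly(dI-dC); started with 200 nM TAMRA/BHQ-2 forked duplex and 2 mM ATP. Unwinding read as fluorescence (525/598 nm), two reads 2 h apart.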
PI5P4K alpha inh = qHTS for Inhibitors of phosphatidylinositol 5-phosphate 4-kinase (PI5P4K); PI5P4Kalpha enzyme, ADP-Glo luminescence, 60 min; hits give low values; Phosphatidylinositol 5-phosphate 4-kinase type-2 alpha (Homo sapiens), P48426; 1.2% of 330,000 active; AID 652105, 2013; max response, %; active = max response of -50% or lower; inconclusive = between -30% and -50%; inactive = -30% or higher; note: value at the top dose of about 77 µM
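qHTS, 1536-well: enzyme/substrate mix, compound by pin tool, 5 microM ATP final; RT 60 min; ADP-Glo reagents 1 (45 min) then 2 (30 min); luminescence.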
WRN helicase inh = qHTS for Inhibitors of WRN Helicase; WRN helicase unwinding, fluorescent forked duplex, kinetic; 0.46% of 360,000 active; Potency, µM (highest dose often 114 µM), hits mostly inhibitors; Bifunctional 3'-5' exonuclease/ATP-dependent helicase WRN (Homo sapiens), Q14191; note: nearly all actives have a fitted effect of over 55% in size
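Kinetic fluorescence helicase assay: unwinding of a quenched forked DNA duplex (100 nM final) with 2 mM ATP final raises red fluorescence (525/598 nm). Compounds sat 15 min at room temperature with 20 nM WRN beforehand.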
FEN1 inh = qHTS Assay for the Inhibitors of Human Flap endonuclease 1 (FEN1); 0.35% of 390,000 active; P39748; AID 588795, 2011; Potency, µM (top dose mostly 114 µM), usual class: inhibitors; Recombinant FEN1 flap cleavage, fluorescence, 15 min; note: nearly all actives have a fitted effect of over 65% in size
Target sequence (P39748 whole entry, looked up): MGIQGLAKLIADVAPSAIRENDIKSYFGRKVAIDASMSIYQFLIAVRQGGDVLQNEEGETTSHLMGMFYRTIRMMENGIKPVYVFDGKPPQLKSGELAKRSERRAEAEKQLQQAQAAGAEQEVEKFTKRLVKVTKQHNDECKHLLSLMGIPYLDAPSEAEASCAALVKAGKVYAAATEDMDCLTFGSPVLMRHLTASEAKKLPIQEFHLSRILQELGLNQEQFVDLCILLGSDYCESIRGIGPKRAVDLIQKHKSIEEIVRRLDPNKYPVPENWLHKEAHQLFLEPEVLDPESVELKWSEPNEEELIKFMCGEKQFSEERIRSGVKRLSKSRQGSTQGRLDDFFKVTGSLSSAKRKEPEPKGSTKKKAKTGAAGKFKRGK
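Read-out was taken twice, immediately and after 15 min, following addition of 50 nM substrate to 10 nM FEN1 that had sat with test compound for 15 min at room temperature. Curves came from a four-parameter Hill model.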
BLM helicase inh = qHTS Assay for Inhibitors of Bloom's syndrome helicase (BLM); AID 2528, 2010; Potency, µM (highest dose often 56.1 µM), hits mostly inhibitors; recombinant BLM DNA unwinding, fluorescence dequenching; 0.2% of 350,000 active; note: nearly all actives have a fitted effect of over 35% in size
A number is an active result; i = inactive; ? = inconclusive; nt = no result given. Hits are enriched below; roughly 1.5% of the tested compounds scored in any of these assays. Unless noted, calls come from the whole dose curve; as a rule, active = well fitted curve in the direction sought with a large enough effect; inconclusive = small, poorly fitted or top-dose-only effect, or another doubt; inactive = no such curve, though single readings can be large; an effect the other way counts as inactive or inconclusive.

SMILES	APE1 inh	RECQ1 helicase	PI5P4K alpha inh	WRN helicase inh	FEN1 inh	BLM helicase inh
CCOC(=O)C1CCN(/C=C2/C(=O)NC(=S)N(c3ccccc3F)C2=O)CC1	i	i	i	i	i	i
C/C1=C\[C@@H](C)C/C=C/[C@H]2[C@@H]3O[C@]3(C)[C@@H](C)[C@H]3[C@H](Cc4c[nH]c5ccccc45)NC(=O)[C@]32C(=O)/C=C/C(=O)[C@@H]1O	15.8µM	i	?	i	i	i
CC(C)C[C@H](CN)CC(=O)O	i	nt	nt	nt	nt	nt
CCN(CC)S(=O)(=O)c1ccc(NN=C(C#N)C#N)cc1	i	i	-58.0	i	i	i
CCCCCc1cc(O)c2c(c1)OC(C)(C)C1CC=C(C)CC21 (configuration not stated)	nt	nt	nt	nt	nt	i
CC(=O)[O-].CC(=O)[O-].O.O.[Cd+2]	0.794µM	i	nt	nt	nt	nt
Cc1ccc(/C=C2\C(=O)NC(=S)N(c3ccccc3F)C2=O)s1	i	i	-110.5	50.1µM	?	i
CC(C)c1ccc(N2C(=O)NC(=O)/C(=C\c3cnc(-c4ccccc4)nc3)C2=O)cc1	i	i	?	?	i	i
COc1cc2c(cc1O)C[C@H]1NCCc3cc4c(c-2c31)OCO4	?	i	i	?	10µM	i
Cc1ccc(N2C(=O)NC(=O)/C(=C/c3cnc(-c4ccccc4)nc3)C2=O)cc1C	i	i	-51.7	?	i	i
O=C1NC(=O)N(Cc2ccccc2)C(=O)/C1=C/C=C/c1ccco1	?	11.2µM	-52.9	50.1µM	?	i
CC(C)c1ccc(N2C(=O)NC(=O)/C(=C\C=C\c3ccco3)C2=O)cc1	?	15.8µM	-69.2	?	?	?
C=CC(C)=O	i	i	nt	nt	nt	nt
COc1ccc(/C=C/C=C2C(=O)NC(=S)NC2=O)cc1	nt	nt	-50.2	44.7µM	?	nt
CN1C(=O)/C(=C\N2CCc3ccccc32)C(=O)NC1=S	i	i	?	50.1µM	i	i
COc1ccc(C=C2C(=O)NC(=S)NC2=O)cc1OC	nt	nt	-50.5	44.7µM	i	nt
N#CC1=C(N)Oc2c(c(=O)sc3ccccc23)C1c1cccnc1 (configuration not stated)	?	i	-62.7	i	i	i
CS(=O)c1ccc(-c2nc(-c3ccc(F)cc3)c(-c3ccncc3)[nH]2)cc1 (configuration not stated)	i	i	nt	nt	nt	i
CO/N=C(\C(=O)N[C@@H]1C(=O)N2C(C(=O)O)=C(CSc3nc(=O)c(O)nn3C)CS[C@H]12)c1csc(N)n1	14.1µM	nt	nt	nt	nt	nt
CCOc1cc(C=C2C(=O)NC(=S)NC2=O)ccc1O	nt	nt	-76.8	50.1µM	i	nt
CCN1C(=O)/C(=C/c2ccc(N(CC)CC)cc2OC)C(=O)NC1=S	?	i	?	i	i	i
COc1cc2c(c3oc4cccc(O)c4c(=O)c13)C1C=CO[C@@H]1O2 (some centres not stated)	i	i	nt	nt	nt	i
O=c1cc(-c2ccc(O)cc2)oc2c([C@H]3O[C@@H](CO)[C@@H](O)[C@@H](O)[C@@H]3O)c(O)cc(O)c12	?	i	nt	nt	nt	i
Cc1ccc(/C=C2\C(=O)NC(=S)N(c3ccc(F)cc3)C2=O)s1	i	i	-82.5	50.1µM	i	i
Cc1cccc(C)c1O	i	i	nt	nt	nt	nt
S=C=Nc1cccc2ccccc12	i	i	nt	nt	nt	nt
Cc1cccc(N2C(=O)NC(=O)/C(=C\c3cnc(-c4ccccc4)nc3)C2=O)c1	i	i	-51.5	?	i	i
CC1=NNC(=O)C1Br (configuration not stated)	nt	nt	i	28.2µM	i	nt
CN=C=O	i	i	nt	nt	nt	nt
N#CC1=C(N)Oc2c(c(=O)oc3ccccc23)C1c1ccncc1 (configuration not stated)	i	i	nt	i	i	i

Screens from PubChem BioAssay.
